17 molecules from PubChem BioAssay (NCI) can be followed below.

Compounds without any hit were thinned out: in the full panel of roughly 83,000, 20% have a hit.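 Assay: single dose, 48 h. Readout: percent growth (0 = no net growth; negative = cell death). Active: <10.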 Unmarked numbers belong to inactive results. The source made the active and inactive calls.

Among the test systems are SK-MEL-2 melanoma; EKVX NSCLC; SN12C renal; UO-31 renal; TK-10 renal; CAKI-1 renal; A498 renal; CCRF-CEM leukemia; ACHN renal; MOLT-4 leukemia.
Assay in all cases: NCI-60 one-dose screen, 48 h (100 = growth as untreated, 0 = no growth, -100 = all killed)
What all share (details): 10 µM unless noted

In the case of `Cc1c(C)c(C)c([N+](=O)[O-])c([N+](=O)[O-])c1C`, the growth in the experiment on SK-MEL-2 melanoma is 103%; in the experiment with EKVX NSCLC, 90.7%; with SN12C renal it was 98.7%; with UO-31 renal it was 81.8%; in the experiment with TK-10 renal it was 91.3%; with CAKI-1 renal, 90.8%. The growth is 67.9% in the experiment on A498 renal and 121% in the experiment with CCRF-CEM leukemia.
For `Oc1ccc(CCCCCCc2ccc(O)cc2)cc1`, the growth in the experiment on SK-MEL-2 melanoma is 89.2%; in the experiment with EKVX NSCLC, 74.5%; with SN12C renal, 69.6%; in the experiment with TK-10 renal, 84.9%; with ACHN renal it was -4.64% (active); in the experiment on CAKI-1 renal, 16.8%. For the same molecule, the values for the growth in the experiment with A498 renal, with CCRF-CEM leukemia and in the experiment with MOLT-4 leukemia were 103%, 18.5% and 106%, respectively.
Consider `C/C(=N\NC(=S)N1CCCCC1)c1ccccn1`, for which the growth in the experiment with SK-MEL-2 melanoma was 34.3%; in the experiment on EKVX NSCLC, -4.33% (active); in the experiment with SN12C renal, 21%; with TK-10 renal it was 22.4%; in the experiment on ACHN renal, 17.3%; in the experiment on CAKI-1 renal, -4% (active). For the same molecule, the growth is -13.5% (active) with A498 renal, 8.62% (active) in the experiment with CCRF-CEM leukemia and -3.73% (active) in the experiment with MOLT-4 leukemia.
As to `Cc1[nH]n(C(=O)c2ccncc2)c(=O)c1N=Nc1ccc(O)c(C(=O)O)c1`, the growth in the experiment with SK-MEL-2 melanoma is 159%; in the experiment on EKVX NSCLC it was 127%; in the experiment with SN12C renal it was 93.6%; with TK-10 renal it was 83.2%; with ACHN renal, 106%; in the experiment with A498 renal, 110%. Further, the growth in the experiment on CCRF-CEM leukemia is -36.1% (active); in the experiment on MOLT-4 leukemia, 87.4%.
Regarding `O=C(O)C1[S][Sb]([CH](C(=O)O)[CH](C(=O)O)[Sb]2[S]C(C(=O)O)C(C(=O)O)[S]2)[S]C1C(=O)O` (configuration not stated), the growth with SK-MEL-2 melanoma is 64.7%; in the experiment with EKVX NSCLC it was 98%; with SN12C renal, 90.2%; in the experiment with TK-10 renal it was 124%; in the experiment on ACHN renal, 96.5%; in the experiment on CAKI-1 renal, 96.3%. Moreover, the growth in the experiment with A498 renal is 101%; in the experiment with CCRF-CEM leukemia, 52.9%; in the experiment on MOLT-4 leukemia it was 63.7%.
Consider `CNCc1ccccc1CN(CC(=O)Nc1ccc2c(c1)CC1(C2)C(=O)Nc2ncccc21)C(=O)C(C)(C)C` (configuration not stated), for which the growth is 104% in the experiment on SK-MEL-2 melanoma; 100% with EKVX NSCLC; 103% in the experiment with SN12C renal; 88.1% in the experiment on UO-31 renal; 103% with TK-10 renal; 91.6% in the experiment with CAKI-1 renal. The figures for the growth with A498 renal, in the experiment on CCRF-CEM leukemia and in the experiment with MOLT-4 leukemia were 122%, 116% and 103%, respectively.
Take `COc1cc2nccc(Oc3ccc(NC(=O)C4(C(=O)Nc5ccc(F)cc5)CC4)cc3)c2cc1O`: the growth in the experiment on SK-MEL-2 melanoma is 88.1%; with EKVX NSCLC it was 71.1%; in the experiment on SN12C renal it was 30.5%; in the experiment with TK-10 renal it was 76.8%; in the experiment with ACHN renal, 67.8%; in the experiment with CAKI-1 renal, 78.1%. For the same molecule, the growth is 59.4% in the experiment on A498 renal, 29% in the experiment on CCRF-CEM leukemia and 44.9% with MOLT-4 leukemia.
As to `COc1ccc2[nH]c(C(=O)OCc3ccc4c(Br)cc(Br)c(O)c4n3)cc2c1`, the growth was -40.3% (active) in the experiment on SK-MEL-2 melanoma; -70.9% (active) with EKVX NSCLC; -71.2% (active) with SN12C renal; -100% (active) with UO-31 renal; -95.6% (active) in the experiment with TK-10 renal; -98.7% (active) with CAKI-1 renal. The growth with A498 renal was -17.1% (active); in the experiment with CCRF-CEM leukemia, 3.76% (active); in the experiment on MOLT-4 leukemia, -8.86% (active).
In the case of `COc1ccc2[nH]c(O)c(/C=c3/ccc4c(c3)N=C(c3ccc(F)cc3)N=4)c2c1`, the growth in the experiment on SK-MEL-2 melanoma is 110%; with EKVX NSCLC it was 80.4%; in the experiment on SN12C renal, 50.2%; in the experiment on UO-31 renal, 63.2%; in the experiment on TK-10 renal, 116%; in the experiment on A498 renal it was 92.9%. The figures for the growth with CCRF-CEM leukemia and in the experiment with MOLT-4 leukemia were 42.5% and 67.7%, respectively.
In the case of `N#Cc1nc(-c2cccc(Br)c2)cc(-c2ccc(Nc3nc(N4CCCCC4)nc(N4CCCCC4)n3)cc2)c1N`, the growth with SK-MEL-2 melanoma was -10.7% (active); in the experiment with EKVX NSCLC it was 5.85% (active); with SN12C renal it was 16.7%; in the experiment on TK-10 renal, -87.8% (active); with ACHN renal, -96.3% (active); with A498 renal it was -20% (active). Also, the growth is 11.4% with CCRF-CEM leukemia and 8.61% (active) in the experiment with MOLT-4 leukemia.
Consider `OC(c1cc2cc(Cl)ccc2c2cc(C(F)(F)F)ccc12)C1CCCCN1` (configuration not stated), for which the growth in the experiment on SK-MEL-2 melanoma is -92% (active); in the experiment on EKVX NSCLC it was -40.4% (active); in the experiment with SN12C renal it was -62.8% (active); in the experiment with UO-31 renal, -88.2% (active); with TK-10 renal, -96.4% (active); in the experiment with CAKI-1 renal it was -74.2% (active). Moreover, the growth in the experiment on A498 renal was 27.2%; in the experiment with CCRF-CEM leukemia, -61.2% (active); in the experiment with MOLT-4 leukemia it was -69.3% (active).
Regarding `COCCn1c(Nc2ccc(C(=O)NO)cc2)nc2ccccc21`, the growth in the experiment on SK-MEL-2 melanoma was 39.6%; in the experiment on EKVX NSCLC it was 56.5%; in the experiment with SN12C renal, 66.3%; in the experiment with UO-31 renal, 50.3%; in the experiment on TK-10 renal, 26.7%; in the experiment with CAKI-1 renal it was 47.3%. Also, the growth in the experiment on CCRF-CEM leukemia was 48.5%; in the experiment on MOLT-4 leukemia, 33.4%.
Turning to `CC(=O)N[C@@H](CCC(N)=O)C(=O)O`, the growth in the experiment on SK-MEL-2 melanoma was 118%; in the experiment with EKVX NSCLC, 107%; in the experiment on SN12C renal it was 85.7%; in the experiment on TK-10 renal, 107%; in the experiment with ACHN renal, 94.7%; in the experiment with CAKI-1 renal, 73.8%. For the same molecule, the growth with MOLT-4 leukemia was 95.3%.
For the molecule `C[C@]12CCc3nc(Nc4ccc(O)cc4)sc3C1=CC[C@@H]1[C@@H]2CC[C@]2(C)/C(=N/NC(N)=S)CC[C@@H]12`, the growth in the experiment with SK-MEL-2 melanoma is -13.5% (active); in the experiment on EKVX NSCLC, -19.1% (active); with SN12C renal, -46.7% (active); with TK-10 renal, -7.19% (active); in the experiment on ACHN renal it was -72.4% (active); in the experiment on CAKI-1 renal, -36.2% (active). Besides, the growth in the experiment on A498 renal was 93.1%; in the experiment with CCRF-CEM leukemia, -7.49% (active); in the experiment on MOLT-4 leukemia it was -5.84% (active).
With `CCCCOc1ncnc2nc[nH]c12`, the growth with SK-MEL-2 melanoma is 104%; in the experiment with EKVX NSCLC, 112%; in the experiment on SN12C renal, 102%; in the experiment with UO-31 renal, 99.7%; in the experiment with TK-10 renal it was 101%; with ACHN renal, 101%. The growth in the experiment with CCRF-CEM leukemia was 113%; in the experiment with MOLT-4 leukemia, 91.9%.
With `CCOCC(O)(c1ccc(Cl)cc1)c1ccc(Cl)cc1`, the growth with SK-MEL-2 melanoma is 102%; with EKVX NSCLC, 94.1%; in the experiment with SN12C renal it was 105%; in the experiment with UO-31 renal it was 91.3%; with TK-10 renal, 110%; in the experiment with CAKI-1 renal, 88.2%. Further, the growth with CCRF-CEM leukemia was 96.1%; in the experiment with MOLT-4 leukemia it was 88.7%.
`COC(=O)c1ccc(NC(N)=NCCC(C)(C)c2ccc(C(F)(F)F)cc2)nc1`: the growth in the experiment with SK-MEL-2 melanoma is 70.3%; with EKVX NSCLC, 20.3%; in the experiment on SN12C renal it was 53.4%; in the experiment with UO-31 renal it was 34.2%; in the experiment with TK-10 renal, 49.6%; in the experiment on CCRF-CEM leukemia it was 34.2%. For the same molecule, the growth in the experiment with MOLT-4 leukemia is 4.23% (active).
